Measured values published in the supplement of paper PMC10933113.
Structures can show the parent of a compound that is named as a salt. ± gives the uncertainty stated by the source.

System: THP-1
Assay: CD54 surface expression induction over DMSO control (% over DMSO); higher = stronger dendritic cell activation
Details: exposure time: 24 h
Description: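 hCLAT-like CD54 and CD86 surface expression on THP1 cells after 24 h exposure at a single concentration (highest non-cytotoxic concentration, or 100-200 µM if not cytotoxic). Flow cytometry (iQue) was run on 5,000 live cells.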

Compound | CD54 surface expression induction
Oc1ccc2cc(SSc3ccc4cc(O)ccc4c3)ccc2c1 [6-Hydroxy-2-naphthyl disulfide] (100 µM) | 71.9 ± 1.4
C[n+]1cc2c3c(ccc2c2ccc4cc5c(cc4c21)OCO5)OCO3 [Sanguinarine] (10 µM) | 36 ± 5.9
C#CCN(C)CCCOc1ccc(Cl)cc1Cl [Clorgyline hydrochloride] (100 µM) | -7.99 ± 0.71
O=C(O)c1cccnc1Nc1cccc(C(F)(F)F)c1 [Niflumic acid] (100 µM) | -11.5 ± 10
O=C1c2ccccc2C(=O)C1c1ccc2ccccc2n1 [D & C Yellow II] (10 µM) | -4.43 ± 3.6
O=CC(=O)c1ccccc1 [Phenyl glyoxal] (100 µM) | -5.43 ± 7.7
CC1=C(/C=C/C(C)=C\C=C\C(C)=C\C(=O)O)C(C)(C)CCC1 [9-cis Retinoic acid] (100 µM) | 44.4 ± 15
CCCCCCCCCCCCO [1-Dodecanol] (100 µM) | 9.85 ± 8.8
COc1ccc2cc(CCC(C)=O)ccc2c1 [Nabumetone] (100 µM) | -12.2 ± 1.2
Sc1nc2ccccc2s1 [2-Mercaptobenzothiazole] (100 µM) | -13.7 ± 14
O=[N+]([O-])c1cc(Cl)c(Cl)c(Cl)c1Cl [2,3,4,5-Tetrachloronitrobenzene] (10 µM) | -4.73 ± 2.7
CC(C(=O)O)c1ccc(/C=C2\CCCCC2=O)cc1 (stereo not given) [Pelubiprofen] (100 µM) | -1.67 ± 0.26
O=C1Nc2ccccc2C1(c1ccc(O)cc1)c1ccc(O)cc1 [Oxyphenisatin] (100 µM) | 15.6 ± 12
CC(C)=CCOc1ccc(/C=C/C(=O)c2ccc(OCC=C(C)C)cc2OCC(=O)O)cc1 [Sofalcone] (100 µM) | -27.7 ± 3.9
O=C1c2cccc(O)c2C(=O)c2c(O)cccc21 [Danthron] (100 µM) | 16.5 ± 0.49
NC(=S)NC(N)=S [2,4-Dithiobiuret] (200 µM) | 15.9 ± 2.6
CC(C)(C)c1ccc(S)cc1 [4-tert-Butylbenzenethiol] (200 µM) | 38.6 ± 14
Cc1ccc(O)c2ncccc12 [Tiliquinol] (10 µM) | 26.6 ± 6.2
O=C(O)c1cc(O)c2ccccc2c1O [1,4-dihydroxy-2-naphthoic acid*] (10 µM) | 374 ± 47
COP(=O)(O)OP(=O)(O)OC [Dimethyl dihydrogen diphosphate] (200 µM) | -11.2 ± 2.4

Compound | CD54 surface expression induction
N=C1C=CC(=C(c2ccc(N)cc2)c2ccc(N)cc2)C=C1 [C.I. Basic Red 9 monohydrochloride] (10 µM) | 10.7 ± 6.1
Cc1occc1S [2-Methyl-3-furanthiol] (200 µM) | 36.6 ± 1.1
Clc1nc(C(Cl)(Cl)Cl)c(Cl)c(Cl)c1Cl [2,3,4,5-Tetrachloro-6-(trichloromethyl)pyridine] (10 µM) | -4.98 ± 3.6
CCCCCOc1ccccc1/C(=C\SC)n1ccnc1 [Neticonazole] (100 µM) | 17.2 ± 5
CC(=O)Oc1ccc(C(c2ccc(OC(C)=O)cc2)c2ccccn2)cc1 [Bisacodyl] (100 µM) | -7.9 ± 29
C/C=C/C=C/C=O [2,4-Hexadienal] (200 µM) | 9.31 ± 6.7
Clc1ccc(C(Cn2ccnc2)OCc2ccc(Sc3ccccc3)cc2)c(Cl)c1 (stereo not given) [Fenticonazole nitrate] (100 µM) | 21.1 ± 8.7
O=C(Nc1ccccc1)c1cc(Cl)ccc1O [5-Chlorosalicylanilide] (10 µM) | -4.26 ± 3.3
CCCSS/C(CCO)=C(/C)N(C=O)Cc1cnc(C)nc1N [Prosultiamine] (10 µM) | -0.63 ± 2.5
Oc1ccc2ccccc2c1N=Nc1ccccc1 [C.I. Solvent Yellow 14] (200 µM) | -0.27 ± 5.9
CCCCCCCCCCCCN(CCO)CCO [Lauryldiethanolamine] (10 µM) | -10.1 ± 4.7
C=CC(=O)OCCn1c(=O)n(CCOC(=O)C=C)c(=O)n(CCOC(=O)C=C)c1=O (10 µM) | 3.33 ± 5.3
O=C(/C=C/C=C/c1ccc2c(c1)OCO2)N1CCCCC1 [Piperine] (100 µM) | 0.08 ± 0.77
Cc1cc(C2(c3cc(C)c(O)cc3C)OS(=O)(=O)c3ccccc32)c(C)cc1O [p-Xylenol blue] (200 µM) | 8.91 ± 6.7
CCCCCCC(C)O (stereo not given) [2-Octanol] (200 µM) | -1.7 ± 0.35
COc1ccc(-c2cc(=S)ss2)cc1 [Anethole trithione] (100 µM) | -12.4 ± 13
COC(=O)CCCCCCCC(=O)OC [Dimethyl nonanedioate] (200 µM) | -1.14 ± 2.1
O=C(O)Cn1c(C(=O)Nc2nc(-c3ccccc3Cl)cs2)cc2ccccc21 [Lintitript] (100 µM) | 1.24 ± 1.1
Clc1ccccc1-c1nc(-c2ccncc2)no1 [Pifexole] (100 µM) | -5.59 ± 1.4
CCCCCCCCCCCCCC[N+](C)(C)C [Tetradonium bromide] (10 µM) | 17.7 ± 3.4
